Experimental data taken from the supplement of paper PMC10849652.
Targets with a hit are over-represented here; the source holds about 8,800 in all. About 0.5% of all pairs of compound and target were hits. Values without a mark were called inactive.

How the values were obtained:
Experiment in all cases: log2 fold change, soluble protein after heating vs DMSO (PISA); higher = thermal stabilisation; K562 lysate, 10 uM; active = over 0.2 and 3.5 SD of the protein, either way, in both replicates (recomputed)
lapatinib = compound: CS(=O)(=O)CCNCc1ccc(-c2ccc3ncnc(Nc4ccc(OCc5cccc(F)c5)c(Cl)c4)c3c2)o1 [lapatinib]
Summary of the method: (§1)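 K562 pellets were dounce-homogenised in PBS pH 7.4 with 1 mM MgCl2, and the crude extract at 1 mg/mL protein was treated with 10 μM compound for 30 min. Aliquots were heated for 3 min across 48°C-58°C, pooled, and brought to 0.5% NP-40 at 4°C; soluble protein was the supernatant after 21,000xg for 90 min. Soluble protein was quantified by TMTpro 16plex LC-MS/MS with channel sums equalised, and reported as log2 fold change in thermal stability against DMSO controls, with values from duplicates.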

pictilisib = compound: CS(=O)(=O)N1CCN(Cc2cc3nc(-c4cccc5[nH]ncc45)nc(N4CCOCC4)c3s2)CC1 [pictilisib]
Summary of the method: as §1

crizotinib = compound: C[C@@H](Oc1cc(-c2cnn(C3CCNCC3)c2)cnc1N)c1c(Cl)ccc(F)c1Cl [crizotinib]
Summary of the method: as §1

[1] = compound: C[C@H](C1=CC=C(C=C1)C(=O)NC2=C3C=CNC3=NC=C2)N
Summary of the method: as §1

duvelisib = compound: C[C@H](Nc1ncnc2nc[nH]c12)c1cc2cccc(Cl)c2c(=O)n1-c1ccccc1 [duvelisib]
Summary of the method: as §1

gandotinib = compound: Cc1cc(Nc2cc(CN3CCOCC3)c3nc(C)c(Cc4ccc(Cl)cc4F)n3n2)n[nH]1 [gandotinib]
Summary of the method: as §1

tozasertib = compound: Cc1cc(Nc2cc(N3CCN(C)CC3)nc(Sc3ccc(NC(=O)C4CC4)cc3)n2)n[nH]1 [tozasertib]
Summary of the method: as §1

doramapimod = compound: Cc1ccc(-n2nc(C(C)(C)C)cc2NC(=O)Nc2ccc(OCCN3CCOCC3)c3ccccc23)cc1 [doramapimod]
Summary of the method: as §1

bafetinib = compound: Cc1ccc(NC(=O)c2ccc(CN3CC[C@H](N(C)C)C3)c(C(F)(F)F)c2)cc1Nc1nccc(-c2cncnc2)n1 [bafetinib]
Summary of the method: as §1

[2] = compound: Cc1cccc(CC(=O)N2CCc3c2ccc(-c2cn(C)c4ncnc(N)c24)c3F)n1
Summary of the method: as §1

nilotinib = compound: Cc1cn(-c2cc(NC(=O)c3ccc(C)c(Nc4nccc(-c5cccnc5)n4)c3)cc(C(F)(F)F)c2)cn1 [nilotinib]
Summary of the method: as §1

[3] = compound: Cc1nc(Nc2n[nH]c3c2CN(C(=O)N[C@H](CN(C)C)c2ccccc2)C3(C)C)c2sccc2n1
Summary of the method: as §1

dasatinib = compound: Cc1nc(Nc2ncc(C(=O)Nc3c(C)cccc3Cl)s2)cc(N2CCN(CCO)CC2)n1 [dasatinib]
Summary of the method: as §1

[4] = compound: Cc1ncc(-c2ccnc(Nc3ccc(S(C)(=O)=O)cc3)n2)n1C(C)C
Summary of the method: as §1

[5] = compound: Cn1cc(-c2ccc3c(c2)CCN3C(=O)Cc2cccc(C(F)(F)F)c2)c2c(N)ncnc21
Summary of the method: as §1

quisinostat = compound: Cn1cc(CNCC2CCN(c3ncc(C(=O)NO)cn3)CC2)c2ccccc21 [quisinostat]
Summary of the method: as §1

tipifarnib = compound: Cn1cncc1[C@@](N)(c1ccc(Cl)cc1)c1ccc2c(c1)c(-c1cccc(Cl)c1)cc(=O)n2C [tipifarnib]
Summary of the method: as §1

[6] = compound: NC(=O)Nc1cc(-c2cccc(F)c2)sc1C(=O)N[C@H]1CCCNC1
Summary of the method: as §1

[7] = compound: NC(=O)c1cnc(N[C@@H]2CCCC[C@@H]2N)nc1Nc1cccc(-n2nccn2)c1
Summary of the method: as §1

[8] = compound: NC1(c2ccc(-c3nc4ccn5c(=O)[nH]nc5c4cc3-c3ccccc3)cc2)CCC1
Summary of the method: as §1

Sequence of UniProt P51532 (P51532 whole entry, looked up): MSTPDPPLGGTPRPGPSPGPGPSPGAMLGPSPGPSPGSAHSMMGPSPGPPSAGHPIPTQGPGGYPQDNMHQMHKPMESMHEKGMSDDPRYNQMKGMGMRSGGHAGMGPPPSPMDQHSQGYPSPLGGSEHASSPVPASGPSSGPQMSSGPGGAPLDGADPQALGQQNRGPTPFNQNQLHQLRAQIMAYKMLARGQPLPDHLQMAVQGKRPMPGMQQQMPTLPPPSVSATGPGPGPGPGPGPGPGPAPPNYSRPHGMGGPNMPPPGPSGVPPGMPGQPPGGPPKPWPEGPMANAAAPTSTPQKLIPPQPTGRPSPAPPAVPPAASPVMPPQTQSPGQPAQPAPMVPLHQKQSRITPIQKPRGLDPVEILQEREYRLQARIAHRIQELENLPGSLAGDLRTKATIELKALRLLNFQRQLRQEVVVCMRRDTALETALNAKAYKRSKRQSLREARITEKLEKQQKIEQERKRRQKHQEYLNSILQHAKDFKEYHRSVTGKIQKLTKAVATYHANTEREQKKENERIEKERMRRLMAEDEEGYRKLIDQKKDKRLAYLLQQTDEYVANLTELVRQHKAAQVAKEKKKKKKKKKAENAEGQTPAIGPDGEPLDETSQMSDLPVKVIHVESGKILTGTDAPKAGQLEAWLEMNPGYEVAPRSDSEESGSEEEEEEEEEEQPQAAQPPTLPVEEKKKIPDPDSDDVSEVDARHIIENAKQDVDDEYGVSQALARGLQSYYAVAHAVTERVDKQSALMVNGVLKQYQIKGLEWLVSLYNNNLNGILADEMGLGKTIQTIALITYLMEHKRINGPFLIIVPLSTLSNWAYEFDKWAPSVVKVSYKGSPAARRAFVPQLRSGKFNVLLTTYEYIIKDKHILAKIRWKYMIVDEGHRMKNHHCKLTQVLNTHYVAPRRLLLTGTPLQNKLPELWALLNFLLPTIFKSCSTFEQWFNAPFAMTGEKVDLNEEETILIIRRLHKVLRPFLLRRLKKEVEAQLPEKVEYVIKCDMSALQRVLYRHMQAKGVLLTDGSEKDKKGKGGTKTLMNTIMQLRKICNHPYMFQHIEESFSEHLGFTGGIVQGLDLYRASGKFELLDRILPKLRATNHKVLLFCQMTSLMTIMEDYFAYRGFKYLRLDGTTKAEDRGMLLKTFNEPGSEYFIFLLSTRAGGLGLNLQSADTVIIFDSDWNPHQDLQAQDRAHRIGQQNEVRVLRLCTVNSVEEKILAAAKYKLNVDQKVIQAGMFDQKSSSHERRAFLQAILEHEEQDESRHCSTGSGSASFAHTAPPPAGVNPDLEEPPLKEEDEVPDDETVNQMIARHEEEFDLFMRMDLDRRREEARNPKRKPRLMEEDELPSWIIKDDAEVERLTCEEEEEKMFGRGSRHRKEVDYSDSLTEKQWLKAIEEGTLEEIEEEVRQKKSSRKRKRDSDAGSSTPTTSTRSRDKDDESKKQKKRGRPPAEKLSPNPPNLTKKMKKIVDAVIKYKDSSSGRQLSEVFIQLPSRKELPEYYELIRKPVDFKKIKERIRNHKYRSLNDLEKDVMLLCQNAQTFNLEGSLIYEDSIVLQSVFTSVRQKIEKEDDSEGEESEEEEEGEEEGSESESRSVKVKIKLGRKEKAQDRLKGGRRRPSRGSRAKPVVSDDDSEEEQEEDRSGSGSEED
Sequence of UniProt P61011 (P61011 whole entry, looked up): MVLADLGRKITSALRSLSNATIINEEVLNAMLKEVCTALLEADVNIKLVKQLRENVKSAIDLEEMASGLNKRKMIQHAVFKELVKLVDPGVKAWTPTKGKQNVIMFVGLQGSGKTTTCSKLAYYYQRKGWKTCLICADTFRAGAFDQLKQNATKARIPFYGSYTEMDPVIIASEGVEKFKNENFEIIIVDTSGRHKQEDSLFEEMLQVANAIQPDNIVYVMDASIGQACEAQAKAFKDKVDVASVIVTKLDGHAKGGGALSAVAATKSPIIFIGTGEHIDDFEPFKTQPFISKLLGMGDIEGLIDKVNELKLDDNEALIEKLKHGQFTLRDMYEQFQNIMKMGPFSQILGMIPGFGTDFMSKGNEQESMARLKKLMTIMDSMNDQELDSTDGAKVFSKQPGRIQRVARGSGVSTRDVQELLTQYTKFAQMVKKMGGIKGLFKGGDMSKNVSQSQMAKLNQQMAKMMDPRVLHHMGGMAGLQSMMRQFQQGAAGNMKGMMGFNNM
Sequence of UniProt Q8N1S5 (Q8N1S5 whole entry, looked up): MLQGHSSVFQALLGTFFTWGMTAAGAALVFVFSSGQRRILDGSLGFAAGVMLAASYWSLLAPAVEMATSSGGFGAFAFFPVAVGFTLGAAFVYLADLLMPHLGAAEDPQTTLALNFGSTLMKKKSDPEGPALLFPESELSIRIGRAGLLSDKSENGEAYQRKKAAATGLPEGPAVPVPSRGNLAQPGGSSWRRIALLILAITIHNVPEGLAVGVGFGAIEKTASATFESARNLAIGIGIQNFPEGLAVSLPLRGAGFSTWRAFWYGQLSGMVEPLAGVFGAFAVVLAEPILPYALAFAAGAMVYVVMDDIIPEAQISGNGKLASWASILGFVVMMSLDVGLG
Sequence of UniProt P62318 (P62318 whole entry, looked up): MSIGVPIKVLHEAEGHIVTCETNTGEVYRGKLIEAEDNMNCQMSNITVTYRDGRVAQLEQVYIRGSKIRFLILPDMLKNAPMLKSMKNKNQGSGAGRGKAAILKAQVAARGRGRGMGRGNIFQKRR
Sequence of UniProt Q16629 (Q16629 whole entry, looked up): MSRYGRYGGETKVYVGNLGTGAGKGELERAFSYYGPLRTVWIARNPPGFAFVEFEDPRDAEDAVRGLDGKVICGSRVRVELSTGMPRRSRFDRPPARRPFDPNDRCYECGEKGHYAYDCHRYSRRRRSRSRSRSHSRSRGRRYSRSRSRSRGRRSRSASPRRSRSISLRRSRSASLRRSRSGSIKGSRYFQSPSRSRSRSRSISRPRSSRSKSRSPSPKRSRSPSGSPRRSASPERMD
Sequence of UniProt Q01650 (Q01650 whole entry, looked up): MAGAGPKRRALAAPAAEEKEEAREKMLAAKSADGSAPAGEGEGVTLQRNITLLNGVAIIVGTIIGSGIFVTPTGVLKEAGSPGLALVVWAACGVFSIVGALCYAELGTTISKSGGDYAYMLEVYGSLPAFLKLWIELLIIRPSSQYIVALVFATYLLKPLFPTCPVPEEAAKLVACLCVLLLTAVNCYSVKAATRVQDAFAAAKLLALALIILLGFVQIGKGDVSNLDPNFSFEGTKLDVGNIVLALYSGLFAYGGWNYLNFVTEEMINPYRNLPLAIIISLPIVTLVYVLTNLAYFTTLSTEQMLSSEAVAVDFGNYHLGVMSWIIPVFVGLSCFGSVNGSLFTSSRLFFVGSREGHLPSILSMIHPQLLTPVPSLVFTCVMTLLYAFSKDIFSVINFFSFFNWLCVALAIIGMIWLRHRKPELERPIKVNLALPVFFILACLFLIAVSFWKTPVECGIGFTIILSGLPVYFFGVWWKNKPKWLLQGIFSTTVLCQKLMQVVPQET
Sequence of UniProt Q9Y6J9 (Q9Y6J9 whole entry, looked up): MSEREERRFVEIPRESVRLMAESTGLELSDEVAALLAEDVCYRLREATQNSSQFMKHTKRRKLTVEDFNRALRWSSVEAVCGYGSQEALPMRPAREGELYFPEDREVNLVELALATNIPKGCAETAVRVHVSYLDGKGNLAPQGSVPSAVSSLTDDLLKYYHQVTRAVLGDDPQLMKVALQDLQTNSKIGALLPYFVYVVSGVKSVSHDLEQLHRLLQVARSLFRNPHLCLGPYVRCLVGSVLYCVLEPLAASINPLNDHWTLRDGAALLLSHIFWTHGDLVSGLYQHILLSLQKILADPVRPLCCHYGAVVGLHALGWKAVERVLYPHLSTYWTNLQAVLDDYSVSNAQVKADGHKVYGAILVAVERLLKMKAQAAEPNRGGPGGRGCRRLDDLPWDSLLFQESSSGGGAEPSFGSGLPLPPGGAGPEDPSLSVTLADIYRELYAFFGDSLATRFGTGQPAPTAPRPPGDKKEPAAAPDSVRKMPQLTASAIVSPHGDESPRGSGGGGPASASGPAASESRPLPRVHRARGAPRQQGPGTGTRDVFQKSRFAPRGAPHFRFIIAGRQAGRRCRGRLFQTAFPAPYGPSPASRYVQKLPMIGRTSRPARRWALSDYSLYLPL
Sequence of UniProt P35610 (P35610 whole entry, looked up): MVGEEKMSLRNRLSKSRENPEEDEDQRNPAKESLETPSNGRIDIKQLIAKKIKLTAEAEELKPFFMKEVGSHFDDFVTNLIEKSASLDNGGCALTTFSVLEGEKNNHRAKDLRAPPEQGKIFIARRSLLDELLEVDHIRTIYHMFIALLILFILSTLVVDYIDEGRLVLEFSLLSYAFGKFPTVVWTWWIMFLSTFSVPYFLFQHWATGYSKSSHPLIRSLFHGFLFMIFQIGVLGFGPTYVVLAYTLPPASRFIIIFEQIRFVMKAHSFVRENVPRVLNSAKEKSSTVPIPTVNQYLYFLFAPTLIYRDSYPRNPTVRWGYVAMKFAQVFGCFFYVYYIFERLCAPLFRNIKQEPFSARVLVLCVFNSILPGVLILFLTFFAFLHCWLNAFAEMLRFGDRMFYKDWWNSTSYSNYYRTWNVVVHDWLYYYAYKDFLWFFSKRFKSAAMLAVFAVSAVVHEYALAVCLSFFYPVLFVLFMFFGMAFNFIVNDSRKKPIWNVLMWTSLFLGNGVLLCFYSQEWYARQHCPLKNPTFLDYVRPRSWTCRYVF
Sequence of UniProt Q14849 (Q14849 whole entry, looked up): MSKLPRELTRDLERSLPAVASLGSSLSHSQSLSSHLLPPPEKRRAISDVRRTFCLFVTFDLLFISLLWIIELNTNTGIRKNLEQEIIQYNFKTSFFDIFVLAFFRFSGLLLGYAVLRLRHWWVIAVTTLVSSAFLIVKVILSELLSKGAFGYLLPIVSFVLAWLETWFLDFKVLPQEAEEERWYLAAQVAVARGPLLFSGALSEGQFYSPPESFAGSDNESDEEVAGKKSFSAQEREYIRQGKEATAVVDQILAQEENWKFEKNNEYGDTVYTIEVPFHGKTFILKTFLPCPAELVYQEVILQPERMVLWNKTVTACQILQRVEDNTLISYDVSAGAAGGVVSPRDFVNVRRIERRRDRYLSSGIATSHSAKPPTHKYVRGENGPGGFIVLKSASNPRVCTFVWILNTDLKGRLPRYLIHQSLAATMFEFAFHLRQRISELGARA

Target | log2 fold change (lapatinib) | log2 fold change (pictilisib) | log2 fold change (crizotinib) | log2 fold change [1] | log2 fold change (duvelisib) | log2 fold change (gandotinib) | log2 fold change (tozasertib) | log2 fold change (doramapimod) | log2 fold change (bafetinib) | log2 fold change [2] | log2 fold change (nilotinib) | log2 fold change [3] | log2 fold change (dasatinib) | log2 fold change [4] | log2 fold change [5] | log2 fold change (quisinostat) | log2 fold change (tipifarnib) | log2 fold change [6] | log2 fold change [7] | log2 fold change [8]
SRSF7 (UniProt Q16629) | -0.061 | 0.075 | 0.084 | -0.218 (active) | 0.058 | 0 | 0.036 | -0.01 | 0.05 | 0.194 | -0.006 | -0.053 | 0.011 | -0.056 | -0.006 | 0.047 | 0.016 | -0.088 | 0.019 | 0.034
SRSF9 (UniProt Q13242) | 0.014 | 0.046 | 0.006 | -0.019 | 0.011 | -0.003 | 0.019 | 0.085 | -0.028 | 0.053 | 0.02 | 0.01 | -0.079 | 0.02 | -0.005 | 0.008 | 0.047 | -0.012 | 0.029 | -0.002
SMC6 (UniProt Q96SB8) | -0.051 | -0.06 | -0.026 | -0.039 | 0.034 | -0.002 | 0.004 | -0.011 | 0.007 | 0.029 | 0.006 | 0 | -0.021 | -0.019 | 0.012 | -0.012 | -0.06 | 0.034 | 0.001 | 0.013
SFN (UniProt P31947) | 0.018 | 0.117 | 0.055 | 0.347 (active) | -0.029 | -0.043 | 0.006 | 0.019 | 0.047 | -0.117 | -0.036 | -0.007 | 0.088 | -0.007 | 0.008 | 0.077 | 0.052 | -0.048 | -0.023 | 0.035
SLC39A11 (UniProt Q8N1S5) | -0.054 | 0.081 | 0.081 | -0.097 | -0.002 | 0.1 | 0.178 | -0.139 | 0.022 | 0.013 | 0.072 | -0.039 | -0.092 | -0.008 | -0.123 | 0.127 | 0.068 | 0.045 | 0.026 | 0.099
SPC25 (UniProt Q9HBM1) | 0.029 | 0.029 | 0.001 | -0.01 | -0.021 | -0.007 | -0.013 | -0.005 | -0.031 | 0.011 | 0.042 | -0.02 | 0.002 | 0.03 | 0.046 | -0.019 | 0 | -0.01 | 0.002 | 0
SLC7A5 (UniProt Q01650) | -0.004 | 0.026 | -0.069 | -0.308 (active) | 0.051 | 0.201 (active) | -0.012 | 0.019 | 0.046 | 0.129 | 0.022 | 0.008 | 0.055 | 0.014 | 0.008 | -0.106 | 0.003 | 0 | -0.029 | -0.003
SNRPD3 (UniProt P62318) | -0.027 | -0.06 | 0.008 | -0.233 (active) | 0.052 | 0.102 | 0.028 | 0.014 | 0.069 | 0.11 | 0.028 | -0.006 | 0.016 | -0.034 | 0.009 | -0.002 | -0.002 | 0.029 | 0.004 | 0.001
TAF6L (UniProt Q9Y6J9) | -0.044 | -0.091 | 0.035 | 0.037 | 0.024 | -0.042 | 0.017 | -0.019 | -0.009 | 0.028 | -0.023 | 0.012 | -0.118 | 0.021 | 0.056 | 0.018 | -0.032 | 0.094 | 0.028 | 0.034
SOAT1 (UniProt P35610) | 0.027 | -0.004 | -0.022 | -0.079 | -0.016 | 0.005 | 0.009 | 0.157 | 0.029 | 0.141 | 0.313 (active) | -0.019 | 0.071 | -0.065 | -0.022 | -0.12 | 0.072 | -0.042 | 0.045 | -0.013
SH3GL3 isoform 3 (UniProt Q99963) | -0.07 | -0.087 | -0.04 | -0.548 (active) | -0.005 | 0.326 | 0.028 | 0.016 | -0.147 | 0.446 (active) | -0.075 | -0.113 | -0.067 | 0.096 | -0.007 | -0.033 | 0.029 | 0.075 | 0.024 | -0.011
SYF2 (UniProt O95926) | 0.026 | 0.003 | -0.008 | -0.023 | -0.144 | 0.055 | -0.066 | 0.04 | -0.026 | -0.016 | -0.023 | 0 | -0.036 | 0.005 | 0.003 | -0.008 | 0.046 | -0.016 | 0.04 | -0.106
SRP54 (UniProt P61011) | 0.021 | -0.021 | 0.019 | -0.035 | -0.024 | 0.039 | -0.004 | 0.041 | -0.029 | 0.04 | 0.039 | 0.006 | -0.021 | 0 | 0.034 | 0.048 | -0.047 | -0.001 | -0.013 | -0.015
SMARCA4 (UniProt P51532) | -0.029 | -0.008 | -0.01 | -0.009 | -0.003 | -0.022 | 0.012 | 0.008 | -0.008 | 0.054 | -0.002 | 0.023 | -0.042 | -0.019 | 0.004 | -0.029 | -0.018 | 0.043 | 0.004 | -0.024
STARD3 isoform 3 (UniProt Q14849) | -0.094 | -0.087 | -0.024 | -0.072 | -0.005 | 0.027 | -0.075 | 0.021 | -0.209 | 0.084 | -0.06 | -0.008 | 0.272 (active) | 0.063 | 0.02 | 0.027 | -0.047 | -0.039 | 0.015 | 0.026
